Experimental findings from PubChem BioAssay are described below.

Active and inactive are the calls of the source. The rule behind the calls is not given here.

The nature of the test: inhibitors of hydroxyurea-induced Chk1 phosphorylation, primary screen, imaging, HeLa, phospho-Chk1 antibody, percent positive cells (AID 1186). Conditions: hydroxyurea-induced phospho-Chk1 immunofluorescence imaging, higher = more signal.
Take `COCCCNC(=O)[C@@]1(CCC(=O)OC(C)(C)C)N=C(c2ccc(OCCCO)cc2)O[C@H]1c1ccccc1`: the z-score was 0.185 (inactive).

`C=CCOC(=O)[C@@H]1[C@H]2C(=O)O[C@H](c3ccccc3)[C@H](c3ccccc3)N2[C@H](c2ccc(OCCOC(=O)[C@@H]3C[C@@H]4C(=O)N[C@@H](CC(C)C)C(=O)N4[C@@H]3c3ccc(O)cc3)cc2)[C@@]12C(=O)Nc1ccc(I)cc12`: the z-score was -0.926 (inactive). For `CN1C2C=C(c3ccc(CO)cc3)C(C3C(=O)N(C(N)=O)C(=O)C32)C1C1CC1` (configuration not stated), the z-score was 0.258 (inactive).

Turning to `CC(C)(C)OC(=O)CC[C@@]1(C(=O)N2CCOCC2)N=C(c2ccc(OCCCO)cc2)O[C@@H]1c1ccccc1CN=[N+]=[N-]`, the z-score is 0.158 (inactive). With `COCCOC(=O)N1C(=O)[C@@]2(c3cc(C#CCCO)ccc31)[C@H](c1ccc(O)cc1)N1[C@H](c3ccccc3)[C@H](c3ccccc3)OC(=O)[C@H]1[C@@H]2C(=O)NC[C@H](O)c1ccccc1` the figure was 0.0615 (inactive). Turning to `COC(=O)[C@@]1(Cc2ccc(F)cc2)[C@H]2c3cc(C(=O)N4CCCC4)n(Cc4ccc(OC(F)(F)F)cc4)c3C[C@H]2CN1C(=O)c1ccccc1`, the z-score is 1.06 (inactive). With `COc1cccc(C)c1NC(=O)O[C@H]1[C@H](OC(=O)Nc2ccccc2-c2ccccc2)[C@@H](OC(=O)Nc2ccccc2-c2ccccc2)[C@@H](OC)O[C@@H]1CO` the figure was 0.609 (inactive); with `COCCOC(=O)N1C(=O)[C@@]2(c3cc(C#CC4=CCCCC4)ccc31)[C@H](c1ccc(O)cc1)N1[C@H](c3ccccc3)[C@H](c3ccccc3)OC(=O)[C@H]1[C@@H]2C(=O)N1CCc2cc(OC)c(OC)cc2C1`, 0.301 (inactive); with `C=C(CCCC)C(=O)CC[C@@H](OC(C)=O)c1ccc(OCCO)cc1`, -0.266 (inactive). In the case of `CC(C)(C)OC(=O)CC[C@]1(C(=O)N2CCOCC2)COC(c2ccc(OCCCO)cc2)=N1`, the z-score is -0.16 (inactive). Take `CC1CC/C=C\[C@H]2OC34C=CCN(CCN5CCOCC5)C(=O)[C@H]3N(C(CO)C(C)C)C(=O)[C@@H]4C2C(=O)O1` (some centres not stated): the z-score is 0.607 (inactive). Take `C[C@@]1([C@@H](NS(=O)(=O)c2cccc3cccnc23)c2ccc(-c3ccccc3)cc2)C[C@H]1C1CCCCC1`: the z-score was 1.42 (inactive). Take `COc1ccc(CCNC(=O)[C@@]2(c3ccc([N+](=O)[O-])cc3)CC(=O)N(C3CCCCC3)[C@@H]2c2ccc(CO)cc2I)cc1`: the z-score is 0.129 (inactive). Consider `CCOC(=O)C[C@H]1[C@H](OC(=O)c2ccc(-c3ccccc3)cc2)[C@@H](NC(=O)c2ccc(-c3ccccc3)cc2)c2cc(OCCCO)ccc2N1C(=O)c1ccccc1`, for which the z-score is -0.166 (inactive). In the case of `CCCCC(=C=CC[C@H](O)c1ccccc1OCCO)CCO`, the z-score was 0.324 (inactive). With `CC1C2C(CCCO)=CC(C3C(=O)N(C)C(=O)C23)N1Cc1cccc(OC(F)(F)F)c1` (configuration not stated), the z-score was -0.324 (inactive). With `C[C@]1(C(=O)O)c2ccccc2C(=O)N(Cc2cc(C(F)(F)F)cc(C(F)(F)F)c2)[C@H]1c1ccc(CO)cc1` the figure was 0.19 (inactive).

As to `OCCCc1cc[n+](Cc2cc3c(cc2Br)OCO3)cc1`, the z-score was -0.0355 (inactive). For `COc1cc(Cc2cc3c(c(CCc4ccccc4)n2)[Si](C(C)C)(C(C)C)O[C@H]3c2ccccc2)cc(OC)c1OC`, the z-score is -0.167 (inactive).

As for `O=C1C2C=CC(C(O)C(c3ccccc3)c3ccccc3)N(Nc3ccccc3F)C2C(=O)N1c1ccccc1` (configuration not stated), the z-score was 0.837 (inactive). Turning to `[N-]=[N+]=NCc1ccccc1[C@H]1OC(c2ccc(OCCCO)cc2)=N[C@@]1(CCS(=O)(=O)c1ccccc1)C(=O)NCCN1CCOCC1`, the z-score was -0.0238 (inactive). As to `COc1ccc(C(=O)Nc2ccc(CN3C(=O)[C@@]4(O[C@@H](CC(=O)N(CCO)Cc5ccccc5)[C@H]([Si](C)(C)c5ccc(OC)cc5)[C@H]4C)c4ccccc43)cc2)cc1`, the z-score is -0.543 (inactive). As to `COc1ccc(C(=O)Nc2cccc(CN3C(=O)[C@]4(O[C@H](CC(=O)N(CCO)Cc5ccccc5)[C@@H]([Si](C)(C)c5ccc(OC)cc5)[C@@H]4C)c4ccccc43)c2)cc1`, the z-score is -0.571 (inactive). Then `C=CC[C@]1(C(=O)NCC(O)CO)N=C(c2ccc(OCCCO)cc2)O[C@H]1c1ccccc1CN=[N+]=[N-]` (some centres not stated), with -0.116 (inactive); and `O=C1C2C=CC(C(O)C3CC=CCC3)N(Nc3ccc([N+](=O)[O-])cc3)C2C(=O)N1c1ccccc1` (configuration not stated), with 0.691 (inactive). With `CCCCN1CC=CC23O[C@@H]4C=CCCOC(=O)C4[C@H]2C(=O)N(CCO)[C@@H]3C1=O` (some centres not stated), the z-score was -0.307 (inactive). In the case of `COc1ccc([Si](C)(C)[C@@H]2[C@@H](CC(=O)N3Cc4ccccc4C[C@H]3CO)O[C@]3(C(=O)N(Cc4ccc(I)cc4)c4ccccc43)[C@H]2C)cc1`, the z-score is -0.67 (inactive).
